In the supplement of paper PMC6555819:

System: VDR:RXRa (NR concentration 270 nM, RXRa partner concentration 90 nM)
Assay: PBM binding z-score (relative to random genomic background probes); higher = stronger binding; sequences stand for … in GC…GCGATTGACAGCGTAGAATGAAGG
Description: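 Protein-binding microarray (Agilent 4x180K custom design, double-stranded 60-nt probes: 5' GC cap, 34-nt variable region, 24-nt constant primer region; full probe sequence given). Purified or IVT nuclear receptor:RXRα heterodimers (3:1 NR:RXRα, mostly 270:90 nM) or homodimers were incubated for 1 h in PBS with 2% milk and no ligand, then detected with Alexa488 antibodies. Fluorescence from o1-orientation probes (~5 replicates averaged) was converted to z-scores against 500 random hg19 background probes. Variable regions are seed direct-repeat (DR0–DR5) sites, all their single-nucleotide variants and half-site ablations.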

| Sequence | PBM binding z-score |
| --- | --- |
| TCGAGTAGGATAGGGGCATTCAGAATGGCGTCGA | -0.000288 |
| AGAACGAGGGTAATGAGTTGATAGCACGGGTGGC | 3.47 |
| TGGAGTAGGTTAGGGGCATTCAGAATGGCGTCGA | 1.05 |
| CCTTACGGGACAAGGTTATAGCACGGGTGGTACG | 0.416 |
| GCTACAGGGTCAGCTAGAGGCCAGAGTATGGAAA | 3.35 |
| GCTATTAGTCGAAAGGGCAACCGAATGATTCTCG | 0.247 |
| CCTAGCAGGTCAGGGTCACTCAAGCATTTCGCTT | 4.13 |
| GCTTGTAGATCAAGGTTAAGATAGACTAAGCTAA | 0.0807 |
| TCTCGGAGGACACGAAGGTCAGAGCTTTCCAGAG | 2.3 |
| CCTTACGGGTCACTCCAGGTGATAGCATCGGAGT | 3.34 |
| CCGACTGGGGCCAAGGTTACCATACTCAGTACGA | 0.63 |
| CCGACTGGGGCAAGGTTACCGTAACGCACAGCCA | -0.0549 |
| CCGACTGGGGCATTAGGTTACCATAAGCCAGCCC | -0.353 |
| CAAACTAGATCACCGGAAGGTCAAAGTCCGCATG | 3.03 |
| ACAGACAGGTGATGTAGGTAACTCAGGCTATCAT | -0.00251 |
| TAGCCTAGGTCATGGCCCAGTATACCACGCGAAC | 2.25 |
| ATCTCTAGGTAACCAAGTTCAGGGAATGCCGAAC | 3.85 |
| GCTATTACTTGAAAGGGCAACCGAATGATTCTCG | 0.432 |
| CCTAGTTGGTCAGAAGGTCACACACCGGATATGA | 3.5 |
| CGTCAAAGTTCAACTAAGGTAGCGTAAAGCACGC | 4.35 |

| Sequence | PBM binding z-score |
| --- | --- |
| TCTGCTAGGTCAGTTGGTCAGCTATCGAGCTGCC | 0.206 |
| TCTATTCGTTGATTAGGGCAACCGAAACAGCGGA | 0.441 |
| CCTGCTAAGTCAATGGTCAGCTAAAGCAGCTCGC | -0.304 |
| TAGCCTAGGTCATTGCGCCAGTATAGTACGCATC | 2.33 |
| TCGAGTTGGTCACGGAGGTCACACACGACGGGTA | 5.91 |
| AGTCAAAGTTCACTAGGTCACGTAAGATTCAGCT | 5.1 |
| CCTGGTTGGTCAAGGTCACACACGCTATAGGTAC | 4.37 |
| TCGAGTAGGTGAGTCGGGGCATTCAGCCAACATA | 1.68 |
| AAAACAGGGTCACTAGGCCAGAGTAGGTACGAAT | 4.38 |
| ACAAGCAGGCCAAGGGTCACTCAAGATTAGTCCG | 2.94 |
| GGAACGAGGGCAAAGTGGATAGCATCTGTCGACG | 1.08 |
| TCAGCTAGGTCAGTTGGTCAGCTAACGAGCTGCC | 0.211 |
| CCTACAGGGTCAGCTAGGCCAGAGTAGGGACGGC | 3.53 |
| CGAGCGAGGGCATGAGTTGATAGCAAATGCCGAT | 1.3 |
| ATCTCTAAGTAAAGTTCAGTGAAAGATCGATAGA | 1.67 |
| ATCTCTAGGTCACAAGTTCAGTGAAAGAGAGGAC | 4.26 |
| TATCCTAGGTCATTGGGCCAGTATAGTACGCATC | 3.04 |
| ACAGACAAGTGAGTGAAGGTAACTCAGCTGGACG | -0.435 |
| ACTATTAGTTGAGACGAGGGCGACCGATAGGTTG | 0.133 |
| TCTCGGATGACACGAAGGTCAGAGCTTTCCAGAG | 1.46 |
